Screens deposited in PubChem BioAssay by National Center for Advancing Translational Sciences (NCATS).
In the library only some 11% were active in any assay of this set; here they are far more common.
Pf growth 96h: P. falciparum growth inhibition at 96 hours; P. falciparum luciferase reporter growth, 96 h; hit rate 6.9% among 320,000; Potency, µM (highest dose often 28.7 µM), hits mostly inhibitors
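Two-generation exposure (96 h) targets delayed-death phenotype. Reporter parasites carrying integrated firefly luciferase, in red cells at 2% hematocrit and 0.05% parasitemia final, kept at 37 C, 5% CO2; luminescence loss indicates inhibition.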
HCV inh: blocks hepatitis C virus; hit rate 3.4% among 340,000; AID 651820; Potency, µM (doses to about 41.8 µM), hits mostly inhibitors; Huh7.5.1 HCVcc-Cre infection, luciferase reporter, 44 h
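Infectious HCV cell culture screen: compound-treated cells (1,000/well, pre-plated 4 h) are infected with HCVcc-Cre at roughly 0.5 moi and grown 44 h. Infection is quantified by luciferase signal after 15 min substrate incubation at room temperature.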
Pf growth 48h: P. falciparum growth inhibition at 48 hours (one generation); Potency, µM (doses to about 28.7 µM), usual class: inhibitors; hit rate 5.9% among 310,000; P. falciparum luciferase growth in erythrocytes, 48 h
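Parasite viability was followed by luminescence of a genomically integrated firefly luciferase. Cultures held 0.1% parasitemia at 2% hematocrit (final), incubated under 5% CO2 at 37 C.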
AMA1-RON2 inh: disrupts binding of P. falciparum AMA1 to RON2 | Potency, µM (top dose mostly 58.2 µM), hits mostly inhibitors | hit rate 0.2% among 360,000 | AlphaScreen AMA1-biotinylated RON2 peptide binding; also: nearly all actives have a fitted effect of over 45% in size
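AMA1 (3D7) with his tag at 25 nM final met compounds first, then biotinylated RON2 peptide at 25 nM; detection used donor plus acceptor beads, 10 µg/mL apiece, read by AlphaScreen after 30 min at room temperature.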
Large screens that a line does not name were inactive. Calls follow the shape of the dose curve; as a rule, active = well fitted curve in the direction sought with a large enough effect; inconclusive = small, poorly fitted or top-dose-only effect, or another doubt; inactive = no such curve, though single readings can be large; an effect the other way counts as inactive or inconclusive.

O=C1/C(=C\c2cc3c(cc2Cl)OCO3)N2CCC1CC2	Pf growth 96h 5.9µM
CCOc1ccc(/C=N/NC(=O)c2cc3c(OC)cc(OC)cc3[nH]2)cc1OC	Pf growth 96h 0.93µM, HCV inh inconclusive, Pf growth 48h 1.7µM
CN(C)c1ccc(C(=O)c2ccc(N(C)C)cc2)cc1	HCV inh inconclusive (no result: Pf growth 48h)
COCC(=O)N(Cc1nc2ccccc2c(=O)[nH]1)Cc1cccs1	Pf growth 96h inconclusive
Cn1c(SCC(=O)Nc2ccc3nc(SCC(=O)N4CCCC4)sc3c2)nnc1-c1ccccc1	Pf growth 96h 3.29µM, Pf growth 48h 9.28µM
Cc1cc(C)c2oc(C(=O)N(Cc3ccccc3)C3CCS(=O)(=O)C3)cc(=O)c2c1 (stereo unspecified)	Pf growth 96h inconclusive
CC1=C(C(=O)N2CCOCC2)CC(CC(=O)NCCc2ccccn2)C(=O)N1Cc1ccc(C(C)(C)C)cc1 (stereo unspecified)	none (no result: Pf growth 96h, HCV inh, Pf growth 48h)
CC(=O)N[C@@H]1c2c(ccc3ccccc23)OC[C@@H]1COC(C)=O	none
CC(C)C[C@@H]1Cc2[nH]c(=S)[nH]c(=O)c2[C@H](CCc2ccccc2)O1	none (no result: Pf growth 96h, HCV inh, Pf growth 48h)
Cc1ccc(S(=O)(=O)N2CCC(=O)N(C(COCc3cccc(C(F)(F)F)c3)C(C)C)CC2)cc1 (stereo unspecified)	Pf growth 96h 10µM, Pf growth 48h inconclusive
Cc1ccc(NC(=S)Nc2ccc(Cl)c(Cl)c2)c(OC(F)F)c1	Pf growth 96h 4.1µM, HCV inh inconclusive, Pf growth 48h inconclusive
CCOC(=O)C(C#N)=C1CCN(Cc2ccccc2)CC1	Pf growth 96h 7.38µM (no result: Pf growth 48h)
COc1ccc(CCNCC(O)COc2ccc(OC)cc2C(C)(C)C)cc1 (stereo unspecified)	Pf growth 96h 2.3µM, HCV inh inconclusive, Pf growth 48h 2.3µM
Cc1cccc(N2CCN(C(=O)c3ccc4c(c3)NC(=O)C(CSCc3cccc(F)c3)N4)CC2C)c1 (stereo unspecified)	none
O=C(O)C1CC=CCC1C(=O)N1CCN(c2nc(-c3ccccc3Cl)c3cc(Br)ccc3n2)CC1 (stereo unspecified)	Pf growth 96h inconclusive, HCV inh inconclusive, Pf growth 48h 12µM
CCOC(=O)C1=C(C)NC(C)=C(C(=O)OCC)C1c1ccc([N+](=O)[O-])s1	Pf growth 96h 13µM, Pf growth 48h inconclusive
CC1CC(CCC(=O)NC(=S)Nc2ccc(S(N)(=O)=O)cc2)C(=O)O1 (stereo unspecified)	Pf growth 96h inconclusive
S=C(Nc1ccccc1)Nc1nc2ccccc2n1CCOc1ccc(Br)cc1	HCV inh inconclusive, Pf growth 48h 3.3µM
CCN(CC)C(=O)C(=O)c1cn(CC(=O)N2CCc3ccccc3C2)c2ccccc12	Pf growth 48h inconclusive
CCN1CCC(O)(C#Cc2ccccc2)CC1	none
Cc1cc(N)n(-c2ccc(S(=O)(=O)c3ccc(C(C)C)cc3)cc2)n1	none
NC(=O)CSc1nc(-c2ccccc2Cl)ns1	none
CCCC[N+]12CCC(CC1)C(C(O)(c1ccccc1)c1ccccc1)C2 (stereo unspecified)	Pf growth 96h 10µM, Pf growth 48h inconclusive
COc1cc(/C=N/NC(=S)NC2CC3CC2C2C=CCC32)ccc1O (stereo unspecified)	Pf growth 96h inconclusive, HCV inh inconclusive, Pf growth 48h 8.3µM
OCCC1CN(Cc2ccc(Oc3ncccn3)cc2)CCN1C1CCCCC1 (stereo unspecified)	none
CCc1cc(=O)oc2cc(OCC(=O)NCCCn3ccnc3)c(Cl)cc12	none
CCc1nc2ccc(C(=O)NCc3ccc4c(c3)OCO4)cn2c1N(CC)Cc1cccc(Br)c1	none (no result: Pf growth 96h, HCV inh, Pf growth 48h)
CCOc1ccccc1-n1c(SCC(=O)N2CCCc3ccccc32)nnc1-c1cccnc1	Pf growth 96h inconclusive, HCV inh inconclusive, Pf growth 48h inconclusive
CC1CC(NC(=O)c2c(O)nc3sccn3c2=O)CC(C)(C)C1 (stereo unspecified)	Pf growth 96h inconclusive, Pf growth 48h 13.1µM
COc1ccc(NC(=O)c2c(-c3ccccc3)noc2C)c(OC)c1	Pf growth 96h inconclusive (no result: Pf growth 48h)
COc1ccc(CCNCC(O)Cn2c3ccccc3c3ccccc32)cc1OC (stereo unspecified)	Pf growth 96h inconclusive, HCV inh 11µM, Pf growth 48h inconclusive
CCOc1cc(S(=O)(=O)NCCc2cccc(C)c2)c(OCC)cc1-n1cnnn1	Pf growth 96h 6.6µM, Pf growth 48h 9.3µM
CCOC(=O)CNC(=O)CSc1nc(N)cc(N)n1	Pf growth 96h 10µM
O=C(NNC(=S)NC(=O)C12CC3CC(CC(C3)C1)C2)c1ccncc1	Pf growth 96h 3.3µM, Pf growth 48h 3.3µM
N#Cc1cnc(SCCc2ccccc2)nc1N	HCV inh 2.2µM
COc1ccc2cc(/C=C/C(=O)N3CCN(CC(=O)N4CCCCCC4)CC3)ccc2c1	Pf growth 96h inconclusive, HCV inh inconclusive, Pf growth 48h 6.6µM
CC1CCC2C(C)C(=O)OC3OC4(C)CCC1C32OO4 (stereo unspecified)	Pf growth 48h 0.0033µM
O=C(O)c1cccc(NC(=S)N/N=C/c2ccccc2OCc2cccc(Br)c2)c1	Pf growth 96h inconclusive, HCV inh inconclusive
COc1ccc(C(CNC(=O)COc2ccccc2C)N2CCCC2)cc1 (stereo unspecified)	Pf growth 96h inconclusive (no result: HCV inh)
CC1Cc2ccccc2N1C(=O)COC(=O)c1c2c(nc3ccccc13)CCCCC2 (stereo unspecified)	Pf growth 96h 13µM, HCV inh inconclusive, Pf growth 48h inconclusive
COc1ccc(NC(=O)c2c(-c3ccccc3Cl)noc2C)c(OC)c1	Pf growth 48h 2.6µM
Cc1ccc2cc(C)c3nnc(SCC(=O)Nc4nc5c(s4)CCCC5)n3c2c1C	Pf growth 96h 12µM
Cc1ccc(NC(=O)COC(=O)C2CCN(c3ccc(C(F)(F)F)cn3)CC2)cc1	none
COc1ccccc1N(CC(O)CN(c1ccccc1)S(C)(=O)=O)S(=O)(=O)c1ccccc1 (stereo unspecified)	Pf growth 48h inconclusive
O=C(COC(=O)C1CCN(S(=O)(=O)c2cccs2)CC1)NCc1ccc(F)cc1	none
Cc1ccc(S(=O)(=O)NN=CC2(c3ccccc3)CC2)cc1	none (no result: Pf growth 96h, HCV inh, Pf growth 48h)
CN1/C(=C\C(=O)C(F)F)C(C)(C)c2ccccc21	none
OCCN1CCN(Cc2cccc(Oc3ccc(Cl)cc3)c2)CC1	HCV inh 11µM, Pf growth 48h inconclusive
